High-throughput results as filed in PubChem.
p53 reactivation – qHTS assay for re-activators of p53 using a Luc reporter; H1299 p53-A138V BP100-luciferase reporter, luminescence, 24 h; Potency, µM (titrated, usually from 92.2 µM), for the others: at the highest dose activity change, positive = activation, hits mostly activators; 320,000 compounds, 0.063% hits; AID 504706, 2011; further: potency means the concentration at half of the fitted maximal effect; % of control where 0% means no effect; nearly all actives have a fitted effect of over 45% in size
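p53-null H1299 cells stably carrying temperature-sensitive p53-A138V and a BP100-luciferase reporter were pinned with compounds (4-point, 1:5 series) and held 24 hrs at 37 deg C. Luminescence was read 10 min after detection reagent.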
CtBP-E1A inh – qHTS Assay for Inhibitors of the CtBP/E1A Interaction | activity change, % (no concentration beside the values) | CtBP / adenovirus E1A interaction (AlphaScreen) | 340,000 compounds, 0.49% hits | AlphaScreen GST-E1A/His-CtBP binding, 1536-well; stronger effect = lower value | AID 651724, 2012; in the data active means activity change below about -65%; inconclusive means mostly about -30% to -63%; further: on the % scale 0 is the no-effect control and ±100 the full control effect
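GST-E1A and His-tagged CtBP (125 nM each as 5X stock) were preincubated with pin-transferred compound for 2 h at 37 °C in the dark, then glutathione donor and nickel acceptor beads were added for 1 h before AlphaScreen reading.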
Six1-Eya2 inh – qHTS Assay for Inhibitors of the Six1/Eya2 Interaction | AlphaScreen GST-Six1/His-Eya2 binding, biochemical; stronger effect = lower value | AID 651725, 2012 | activity change, % (no concentration beside the values) | 360,000 compounds, 0.56% hits | Homeobox protein SIX1 (Homo sapiens) + Protein phosphatase EYA2 (Homo sapiens), …; in the data active means activity change below about -65%; inconclusive means mostly about -30% to -63%; further: on the % scale 0 is the no-effect control and ±100 the full control effect
Target sequence (O00167 whole entry, looked up): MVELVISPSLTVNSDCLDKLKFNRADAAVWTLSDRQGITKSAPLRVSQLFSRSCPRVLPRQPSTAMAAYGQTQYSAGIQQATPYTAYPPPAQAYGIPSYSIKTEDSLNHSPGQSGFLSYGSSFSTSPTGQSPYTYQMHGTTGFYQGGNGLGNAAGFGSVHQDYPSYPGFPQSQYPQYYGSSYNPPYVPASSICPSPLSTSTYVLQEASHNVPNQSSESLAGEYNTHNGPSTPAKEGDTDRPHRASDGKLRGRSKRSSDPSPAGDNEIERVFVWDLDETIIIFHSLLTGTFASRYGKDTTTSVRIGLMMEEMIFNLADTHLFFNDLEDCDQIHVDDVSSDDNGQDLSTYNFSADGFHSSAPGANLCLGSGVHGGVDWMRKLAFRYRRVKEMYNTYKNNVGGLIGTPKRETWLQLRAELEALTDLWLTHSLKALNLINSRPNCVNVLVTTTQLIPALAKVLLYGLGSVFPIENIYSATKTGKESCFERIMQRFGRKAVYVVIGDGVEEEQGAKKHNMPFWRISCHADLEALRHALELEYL
Target sequence (Q15475 whole entry, looked up): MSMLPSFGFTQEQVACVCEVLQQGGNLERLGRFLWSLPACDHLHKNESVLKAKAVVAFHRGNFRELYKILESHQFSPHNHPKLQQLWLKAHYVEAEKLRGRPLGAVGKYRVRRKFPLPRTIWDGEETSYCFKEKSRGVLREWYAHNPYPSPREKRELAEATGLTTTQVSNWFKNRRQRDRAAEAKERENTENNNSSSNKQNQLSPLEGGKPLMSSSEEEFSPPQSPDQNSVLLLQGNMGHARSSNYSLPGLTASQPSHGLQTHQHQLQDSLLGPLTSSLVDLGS
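GST-Six1 + His-Eya2 (5X stock: 250/500 nM); Tris pH 8.0, 300 mM NaCl, 0.05% BSA, 0.02% Tween 20; GSH donor/Ni acceptor beads; 1 h 37 °C dark; AlphaScreen readout.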
VP16 counter – VP16 counterscreen qHTS for inhibitors of ROR gamma transcriptional activity; Potency, µM (top dose mostly 53.6 µM), inactives show at the top dose activity, negative = inhibition, actives largely listed as inhibitors; 310,000 compounds, 3.5% hits; Drosophila S2 Gal4-VP16 UAS-luciferase, luminescence, 20 h;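 further: Gal4-VP16 expression switched on by copper sulfate through the metallothionein promoter; potency means the concentration at half of the fitted maximal effect; on the % scale 0 is the no-effect control and ±100 the full control effect; nearly all actives have a fitted effect of over 50% in size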
RORg inh – qHTS for inhibitors of ROR gamma transcriptional activity; Nuclear receptor ROR-gamma (Mus musculus), P51450; 310,000 compounds, 5.4% hits; Drosophila S2 Gal4-RORgamma UAS-luciferase reporter, 20 h; Potency, µM (highest dose often 53.6 µM), without a hit: at the highest dose activity change, negative = inhibition, most hits filed as inhibitors; further: potency means the concentration at half of the fitted maximal effect; on the % scale 0 is the no-effect control and ±100 the full control effect; nearly all actives have a fitted effect of over 60% in size
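Drosophila S2 cells stably expressing Gal4-DBD/mouse RORγ fusion under metallothionein promoter plus UAS-luciferase; compound 1 h, then 700 uM CuSO4 induction for 20 h at ambient temperature; inhibition read as reduced luminescence.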
Starred values were filed as active, the others as inactive; [ ] = dose if it differs, or a comment. Rows were chosen to be rich in hits. Some 5.4% of all compounds tested hit in one or more screens of this group. Unless noted, the call rests on the fitted dose curve; in most records, active means well fitted curve in the direction sought with a large enough effect; inconclusive means small, poorly fitted or top-dose-only effect, or another doubt; inactive means no such curve, though single readings can be large; an effect the other way counts as inactive or inconclusive.

How did CCOC(=O)c1sc(NC(=O)CSc2n[nH]c(-c3ccccc3)n2)c(C#N)c1C do in these assays?
p53 reactivation: -8%; CtBP-E1A inh: -11; Six1-Eya2 inh: -11; VP16 counter: 5.6µM*; RORg inh: 1.3µM*

Results for COc1ccc(C(=O)COC(=O)CN2CC(=O)Oc3ccccc32)cc1Br ?
p53 reactivation: inconclusive; CtBP-E1A inh: -93*; Six1-Eya2 inh: -93*; VP16 counter: 17%; RORg inh: 29%

How did CCn1cc(C(=O)O)c(=O)c2cc(F)c(N3CCN(C(=S)NC(=O)c4ccc(F)cc4)CC3)cc21 do in these assays?
p53 reactivation: 1%; CtBP-E1A inh: -3; Six1-Eya2 inh: 9; VP16 counter: 4µM*; RORg inh: 2.5µM*

Results for Cc1ccc(C(=O)Nc2ccc3c(c2)CCC3)o1 ?
p53 reactivation: inconclusive; CtBP-E1A inh: 10; Six1-Eya2 inh: -2; VP16 counter: 13µM*; RORg inh: inconclusive

What do the screens show for `O=C(NNC(=S)NC(=O)C12CC3CC(CC(C3)C1)C2)c1ccncc1`?
p53 reactivation: 2%; CtBP-E1A inh: -18; Six1-Eya2 inh: -11; VP16 counter: -1%[0.365 µM]; RORg inh: inconclusive

Results for CCCn1nnc(NC(=S)NC(=O)c2cccs2)n1 ?
p53 reactivation: inconclusive; CtBP-E1A inh: -3; Six1-Eya2 inh: 0; VP16 counter: 5.6µM*; RORg inh: 2µM*

Results for Cc1ccc(C(=O)NC(=S)Nc2ccc(CN3CCCCC3)cc2)c(C)c1 ?
p53 reactivation: 2%; CtBP-E1A inh: -17; Six1-Eya2 inh: -21; VP16 counter: inconclusive; RORg inh: 13µM*

What do the screens show for `Cc1csc(NC(=O)C(NS(=O)(=O)c2ccc(Br)s2)c2ccccc2)n1` (stereo not drawn)?
p53 reactivation: 26%; CtBP-E1A inh: -5; Six1-Eya2 inh: -4; VP16 counter: inconclusive; RORg inh: 13µM*

What do the screens show for `COc1ccc(NC(=O)C2CCCC2)cc1`?
p53 reactivation: -3%; CtBP-E1A inh: 2; Six1-Eya2 inh: 7; VP16 counter: -1%; RORg inh: 18%

What do the screens show for `O=C1CCc2ccc(NS(=O)(=O)c3ccc(F)cc3)cc2N1`?
p53 reactivation: -6%; CtBP-E1A inh: 2; Six1-Eya2 inh: 0; VP16 counter: -14%; RORg inh: inconclusive

How did COc1ccc(/C=N/Nc2nc(=O)[nH]nc2C)cc1[N+](=O)[O-] do in these assays?
p53 reactivation: 8%; CtBP-E1A inh: -17; Six1-Eya2 inh: -16; VP16 counter: 1%; RORg inh: -4%

What do the screens show for `COC(=O)CCC(=O)NNC(=O)c1ccc(Cl)cc1Cl`?
p53 reactivation: 24%; CtBP-E1A inh: 10; Six1-Eya2 inh: 5; VP16 counter: -14%; RORg inh: 11µM*

How did O=C1CCCC2[C@@H]3CCC[N@+]4([O-])CCC[C@H](CN12)C34 (stereo partly drawn) do in these assays?
VP16 counter: -5%; RORg inh: -1%

What do the screens show for `Cc1cc(Nc2ccccc2)n2nc(C)c(-c3ccccc3)c2n1`?
p53 reactivation: 5%; Six1-Eya2 inh: 9; VP16 counter: 4%; RORg inh: 13%

What do the screens show for `O=C(CCN1Cc2ccccc2C1)c1ccc2c(c1)OCCO2`?
p53 reactivation: -13%; CtBP-E1A inh: 6; Six1-Eya2 inh: -1; VP16 counter: 16µM*; RORg inh: 13µM*

Results for COc1cc(C(=O)O/N=C(\N)c2ccccn2)cc(OC)c1OC ?
p53 reactivation: inconclusive; Six1-Eya2 inh: 1; VP16 counter: 26%; RORg inh: -39%

Results for O=C(CCCN1C(=O)/C(=C\c2cccs2)SC1=S)Nc1cc([N+](=O)[O-])ccc1O ?
p53 reactivation: -3%; CtBP-E1A inh: -28; Six1-Eya2 inh: -1; VP16 counter: 20µM*; RORg inh: inconclusive

Results for c1ccc2c(NC3CC3)nc(-c3ccoc3)nc2c1 ?
VP16 counter: 3%; RORg inh: -3%

What do the screens show for `COc1ccc(S(=O)(=O)N2CCOCC2)cc1NC(=O)c1ccc(OC(F)F)cc1`?
p53 reactivation: -7%; CtBP-E1A inh: -9; Six1-Eya2 inh: 2

What do the screens show for `CC(NC(=O)c1ccccc1Br)C1CC2CCC1C2` (stereo not drawn)?
CtBP-E1A inh: 12; Six1-Eya2 inh: -2

What do the screens show for `Cn1cnc([N+](=O)[O-])c1N=C(N)N`?
p53 reactivation: 12%; CtBP-E1A inh: 0; Six1-Eya2 inh: -2; VP16 counter: 0%; RORg inh: 13%

How did Cc1cnc(C(=O)Nc2cc(F)ccc2C)cn1 do in these assays?
p53 reactivation: 3%; CtBP-E1A inh: -7; Six1-Eya2 inh: 11; VP16 counter: 25%; RORg inh: 10%

How did CCOc1ccccc1C(=O)NC(C(=O)NCCc1ccccn1)C(C)C (stereo not drawn) do in these assays?
p53 reactivation: -8%; CtBP-E1A inh: -2; Six1-Eya2 inh: 9

Results for Cc1cc(=S)[nH]c2c(C)cccc12 ?
p53 reactivation: -2%; CtBP-E1A inh: -4; Six1-Eya2 inh: -5; VP16 counter: inconclusive; RORg inh: 11µM*

What do the screens show for `Cc1ccccc1S(=O)(=O)Oc1cccc2c(O)cccc12`?
p53 reactivation: 10%; CtBP-E1A inh: 4; Six1-Eya2 inh: 0; VP16 counter: inconclusive; RORg inh: 7.1µM*

What do the screens show for `Cc1ccc(C(=O)Oc2ccc([N+](=O)[O-])cc2)cc1S(=O)(=O)N1CCCCCC1`?
p53 reactivation: -6%; CtBP-E1A inh: -4; Six1-Eya2 inh: -85*; VP16 counter: inconclusive; RORg inh: -12%

Results for S=C(Nc1ccc(Cl)cc1)c1nc2ccccc2s1 ?
p53 reactivation: 11%; CtBP-E1A inh: inconclusive; Six1-Eya2 inh: inconclusive; VP16 counter: 1.4µM*; RORg inh: 0.32µM*

How did N#Cc1c(NC(=O)C2CCCO2)sc2c1CCCCCC2 (stereo not drawn) do in these assays?
p53 reactivation: 16%; CtBP-E1A inh: -2; Six1-Eya2 inh: 4; VP16 counter: 29%; RORg inh: inconclusive

Results for CCCCn1c(=O)[nH]c(=O)c2c1nc(Cn1ncc(Cl)c(Cl)c1=O)n2CCC ?
p53 reactivation: -15%; CtBP-E1A inh: 3; Six1-Eya2 inh: -13; VP16 counter: 7.9µM*; RORg inh: 16µM*

Results for Cc1ccc(NC(=S)NNC(=O)C2CC2c2ccc(C)cc2)cc1 (stereo not drawn) ?
p53 reactivation: -4%; CtBP-E1A inh: -6; Six1-Eya2 inh: -3; VP16 counter: inconclusive; RORg inh: 11µM*

How did CS(=O)(=O)c1ccc(-c2cn3cc(C(=O)O)ccc3n2)cc1 do in these assays?
p53 reactivation: -2%; CtBP-E1A inh: 7; Six1-Eya2 inh: 3; VP16 counter: 10µM*; RORg inh: 7.9µM*

Results for Cc1nnc(SCc2nnc(-c3cccs3)o2)n1Cc1ccccc1 ?
p53 reactivation: -1%; CtBP-E1A inh: 5; Six1-Eya2 inh: -2; VP16 counter: -17%; RORg inh: -23%
